# Results as given in PubChem BioAssay (EPA / NIEHS).
# The source made the active and inactive calls. Rule for the calls: active = hit-call score of the fitted dose curve at least 0.9, where 1 is the maximum; inactive = score below 0.9.
# Assays:
# [1] = read-out: Cytochrome P450 (CYP1A1), CYP1A1 (gene 1543); experiment: LTEA_HepaRG_CYP1A1: Life Technologies and Expression Analysis (LTEA) Assay for Cytochrome P450 (CYP1A1) using HepaRG (AID 2283454); settings: mRNA level, 48 h; actives raise or lower the signal
# Method in brief: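 Induction of CYP1A1 mRNA in a human hepatic cell line was measured 48 h after dosing, with 1 mM phenobarbital as induction positive control and 0.5% DMSO vehicle as baseline for bidirectional curve fitting.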
# [2] = read-out: CFLAR gene, CFLAR (gene 8837); experiment: LTEA_HepaRG_CFLAR: Life Technologies and Expression Analysis (LTEA) Assay for CFLAR gene using HepaRG (AID 2283455); settings: mRNA level, 48 h; actives raise or lower the signal
# Method in brief: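 Gain- or loss-of-signal changes in CFLAR transcript were fitted bidirectionally relative to 0.5% DMSO. Cells (HepaRG, duplicate wells) were dosed for 48 h across eight half-log concentrations topping at 100 uM; quantitation by TaqMan qRT-PCR.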
# [3] = read-out: Forkhead box O1 (FOXO1), FOXO1 (gene 2308); experiment: LTEA_HepaRG_FOXO1: Life Technologies and Expression Analysis (LTEA) Assay for Forkhead box O1 (FOXO1) using HepaRG (AID 2283456); settings: mRNA level, 48 h; actives raise or lower the signal
# Method in brief: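 Using one lot of HepaRG hepatic cells kept in 0.5% DMSO, the team applied test chemicals in duplicate, half-log dilutions from 100 uM, for 48 h. Expression, normalised to ACTB/GAPDH/POLR2A, was compared with vehicle in either direction.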
# [4] = CEETOX_H295R_TESTO: CeeTox H295R High-throughput Steroidogenesis Assay for Testosterone (TESTO) (AID 2283457); settings: actives raise or lower the signal
# Method in brief: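 Testosterone synthesis is assessed in human adrenocortical H295R cells after 48 h of chemical exposure, using HPLC-MS/MS of extracted medium. Activity is fitted in both directions against DMSO control.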
# [5] = read-out: growth arrest and DNA damage 45 (GADD45A), GADD45A (gene 1647); experiment: LTEA_HepaRG_GADD45A: Life Technologies and Expression Analysis (LTEA) Assay for growth arrest and DNA damage 45 (GADD45A) using HepaRG (AID 2283458); settings: mRNA level, 48 h; actives raise or lower the signal
# Method in brief: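 HepaRG, 48 h exposure, 8 conc. (top 100 uM, half-log steps), 0.5% DMSO vehicle, duplicates. Read-out: qRT-PCR mRNA level, housekeeping-normalized (ACTB/GAPDH/POLR2A). Curves fit bidirectionally vs DMSO baseline.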
# [6] = read-out: Forkhead box O3 (FOXO3), FOXO3 (gene 2309); experiment: LTEA_HepaRG_FOXO3: Life Technologies and Expression Analysis (LTEA) Assay for Forkhead box O3 (FOXO3) using HepaRG (AID 2283459); settings: mRNA level, 48 h; actives raise or lower the signal
# Method in brief: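 Gene-expression endpoint: FOXO3 transcript level by qRT-PCR in HepaRG cultures treated 48 h with chemicals up to 100 uM (half-log, 0.5% DMSO vehicle).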
# [7] = read-out: ABC Transporter (ABCB1), ABCB1 (gene 5243); experiment: LTEA_HepaRG_ABCB1: Life Technologies and Expression Analysis (LTEA) Assay for ABC Transporter (ABCB1) using HepaRG (AID 2283460); settings: mRNA level, 48 h; actives raise or lower the signal
# Method in brief: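 Human liver HepaRG line treated 48 h with up to 100 uM compound (eight half-log points, 0.5% DMSO); ABCB1 mRNA change fitted bidirectionally against DMSO controls.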
# [8] = read-out: growth arrest and DNA damage 45 (GADD45B), GADD45B (gene 4616); experiment: LTEA_HepaRG_GADD45B: Life Technologies and Expression Analysis (LTEA) Assay for growth arrest and DNA damage 45 (GADD45B) using HepaRG (AID 2283461); settings: mRNA level, 48 h; actives raise or lower the signal
# Method in brief: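 Values are bidirectional concentration-response fits against 0.5% DMSO controls. Underlying data: qRT-PCR mRNA levels in human HepaRG liver cells treated 48 h in serum-free induction medium, eight concentrations topping at 100 uM.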
# [9] = read-out: ABC Transporter (ABCC3), ABCC3 (gene 8714); experiment: LTEA_HepaRG_ABCC3: Life Technologies and Expression Analysis (LTEA) Assay for ABC Transporter (ABCC3) using HepaRG (AID 2283462); settings: mRNA level, 48 h; actives raise or lower the signal
# Method in brief: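 Differentiated HepaRG liver cells receive test chemicals at eight concentrations (max 100 uM) for 48 h. Expression of ABCC3 is quantified by qRT-PCR against ACTB, GAPDH and POLR2A, and activity is fitted in both directions against the DMSO control.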
# [10] = read-out: ABC Transporter (ABCB11), ABCB11 (gene 8647); experiment: LTEA_HepaRG_ABCB11: Life Technologies and Expression Analysis (LTEA) Assay for ABC Transporter (ABCB11) using HepaRG (AID 2283463); settings: mRNA level, 48 h; actives raise or lower the signal
# Method in brief: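 Using HepaRG cultures held in 0.5% DMSO, chemicals were tested at half-log dilutions from 100 uM for 48 h. Induction or suppression of ABCB11 mRNA, normalized to ACTB, GAPDH and POLR2A, was fitted bidirectionally against vehicle.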
# [11] = read-out: ABC Transporter (ABCC2), ABCC2 (gene 1244); experiment: LTEA_HepaRG_ABCC2: Life Technologies and Expression Analysis (LTEA) Assay for ABC Transporter (ABCC2) using HepaRG (AID 2283464); settings: mRNA level, 48 h; actives raise or lower the signal
# Method in brief: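 Gene expression of ABCC2 was determined by qRT-PCR in HepaRG cells exposed 48 h to chemicals (highest 100 uM, half-log dilutions). Activity was fitted in both directions relative to 0.5% DMSO vehicle.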
# [12] = read-out: Broad substrate specificity ATP-binding cassette transporter ABCG2 (Homo sapiens) (UniProt Q9UNQ0); experiment: LTEA_HepaRG_ABCG2: Life Technologies and Expression Analysis (LTEA) Assay for ABC Transporter (ABCG2) using HepaRG (AID 2283465); settings: mRNA level, 48 h; actives raise or lower the signal
# Method in brief: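 Gene expression of ABCG2 in HepaRG liver cells is quantified by qRT-PCR following 48 h exposure across an eight-point series topping at 100 uM. Values come from bidirectional fitting relative to DMSO vehicle.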
# [13] = read-out: ATP-citrate lyase (ACLY), ACLY (gene 47); experiment: LTEA_HepaRG_ACLY: Life Technologies and Expression Analysis (LTEA) Assay for ATP-citrate lyase (ACLY) using HepaRG (AID 2283466); settings: mRNA level, 48 h; actives raise or lower the signal
# Method in brief: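 ACLY expression changes in human HepaRG liver cells are quantified by qRT-PCR after 48 h exposure to test chemicals (maximum 100 uM, half-log steps). Values are fitted in both directions relative to 0.5% DMSO vehicle.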
# [14] = read-out: Peroxisomal acyl-coenzyme A oxidase 1 (ACOX1) gene, ACOX1 (gene 51); experiment: LTEA_HepaRG_ACOX1: Life Technologies and Expression Analysis (LTEA) Assay for Peroxisomal acyl-coenzyme A oxidase 1 (ACOX1) gene using HepaRG (AID 2283467); settings: mRNA level, 48 h; actives raise or lower the signal
# Method in brief: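 Human HepaRG hepatic cultures, 48 h treatment with test chemicals up to 100 uM. ACOX1 expression read by qRT-PCR relative to 0.5% DMSO vehicle.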
# [15] = read-out: Alkaline Phosphatase, Placental (ALPP) gene, ALPP (gene 250); experiment: LTEA_HepaRG_ALPP: Life Technologies and Expression Analysis (LTEA) Assay for Alkaline Phosphatase, Placental (ALPP) gene using HepaRG (AID 2283468); settings: mRNA level, 48 h; actives raise or lower the signal;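 for AC50: ALPP transcript by TaqMan qRT-PCR normalized to ACTB GAPDH and POLR2A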
# Method in brief: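 Expression of ALPP was quantified by qRT-PCR against three housekeeping genes in human HepaRG cultures treated for 48 h with an eight-point concentration series up to 100 uM. Activity in either direction was fitted relative to 0.5% DMSO.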
# [16] = read-out: Bcl-2 (BAD) gene, BAD (gene 572); experiment: LTEA_HepaRG_BAD: Life Technologies and Expression Analysis (LTEA) Assay for Bcl-2 (BAD) gene using HepaRG (AID 2283469); settings: mRNA level, 48 h; actives raise or lower the signal
# Method in brief: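 Activity values reflect up- or down-regulation of BAD mRNA in human HepaRG hepatic cells treated 48 h in serum-free medium, with eight-point half-log dosing capped at 100 uM and 0.5% DMSO vehicle.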
# [17] = read-out: Bcl-2 (BAX) gene, BAX (gene 581); experiment: LTEA_HepaRG_BAX: Life Technologies and Expression Analysis (LTEA) Assay for Bcl-2 (BAX) gene using HepaRG (AID 2283470); settings: mRNA level, 48 h; actives raise or lower the signal
# Method in brief: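 qRT-PCR read-out of BAX mRNA, normalized to three housekeeping genes, after 48 h chemical exposure of human HepaRG cells in serum-free induction medium; eight-point half-log series, top 100 uM, 0.5% DMSO vehicle; bidirectional fit versus DMSO.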
# [18] = read-out: adenosine kinase (ADK) gene, ADK (gene 132); experiment: LTEA_HepaRG_ADK: Life Technologies and Expression Analysis (LTEA) Assay for adenosine kinase (ADK) gene using HepaRG (AID 2283471); settings: mRNA level, 48 h; actives raise or lower the signal
# Method in brief: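 Differentiated HepaRG cells dosed 48 h in serum-free induction medium, 0.5% DMSO vehicle, eight half-log concentrations from 100 uM, in duplicate. ADK mRNA by TaqMan qRT-PCR normalised to ACTB, GAPDH, POLR2A; bidirectional fit versus DMSO.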
# [19] = read-out: Alpha-fetoprotein (AFP) gene, AFP (gene 174); experiment: LTEA_HepaRG_AFP: Life Technologies and Expression Analysis (LTEA) Assay for Alpha-fetoprotein (AFP) gene using HepaRG (AID 2283472); settings: mRNA level, 48 h; actives raise or lower the signal;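 for AC50: AFP transcript by TaqMan qRT-PCR normalized to ACTB GAPDH and POLR2A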
# Method in brief: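 qRT-PCR (Fluidigm TaqMan) readout of AFP transcript, normalized to three housekeeping genes, fitted bidirectionally against 0.5% DMSO baseline. HepaRG cells received chemicals for 48 h in serum-free induction medium, top concentration 100 uM, half-log steps.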
# [20] = read-out: BCL2L11 (gene 10018); experiment: LTEA_HepaRG_BCL2L11: Life Technologies and Expression Analysis (LTEA) Assay for Bcl-2 (BCL2L11) gene using HepaRG (AID 2283473); settings: mRNA level, 48 h; actives raise or lower the signal
# Method in brief: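 Cells were plated, cultured 48 h, switched to serum-free induction medium, then dosed in duplicate for 48 h at eight half-log concentrations up to 100 uM. Lysates underwent RNA isolation and TaqMan qRT-PCR; gain or loss versus DMSO was fitted.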
# Chain of Broad substrate specificity ATP-binding cassette transporter ABCG2 (Homo sapiens) (Q9UNQ0 whole entry, looked up): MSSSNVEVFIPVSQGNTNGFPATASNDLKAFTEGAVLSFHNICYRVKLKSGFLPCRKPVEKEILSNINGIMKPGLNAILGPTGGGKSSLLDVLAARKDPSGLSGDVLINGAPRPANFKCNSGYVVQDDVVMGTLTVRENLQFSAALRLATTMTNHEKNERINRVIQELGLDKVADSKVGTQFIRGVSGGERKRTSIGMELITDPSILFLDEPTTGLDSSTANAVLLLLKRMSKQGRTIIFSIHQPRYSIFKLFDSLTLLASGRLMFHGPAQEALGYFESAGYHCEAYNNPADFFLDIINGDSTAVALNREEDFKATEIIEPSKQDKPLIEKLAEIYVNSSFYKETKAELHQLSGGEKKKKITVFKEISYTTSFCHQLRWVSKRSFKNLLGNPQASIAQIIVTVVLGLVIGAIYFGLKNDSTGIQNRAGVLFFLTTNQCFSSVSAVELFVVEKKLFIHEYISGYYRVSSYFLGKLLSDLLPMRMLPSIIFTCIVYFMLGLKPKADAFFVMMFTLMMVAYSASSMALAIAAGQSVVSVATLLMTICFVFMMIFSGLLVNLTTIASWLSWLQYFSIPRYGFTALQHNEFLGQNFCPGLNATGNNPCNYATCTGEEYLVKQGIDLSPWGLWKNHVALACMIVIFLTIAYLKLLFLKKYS
structure (smiles),measurement,setting,value
Cc1c(C)c2c(c(C)c1O)CCC(C)(COc1ccc(CC3SC(=O)NC3=O)cc1)O2 (stereo not given),AC50,[1],27.5 µM (active)
same,outcome,[2],inactive
same,outcome,[3],inactive
same,outcome,[4],inactive
same,AC50,[5],262 nM (active)
same,AC50,[6],88.4 µM (active)
same,outcome,[7],inactive
same,AC50,[8],37.7 µM (active)
same,outcome,[9],inactive
same,AC50,[10],15.8 µM (active)
same,AC50,[11],93.7 µM (active)
same,outcome,[12],inactive
same,outcome,[13],inactive
same,AC50,[14],97.6 µM (active)
same,AC50,[15],15.8 µM (active)
same,outcome,[16],inactive
same,AC50,[17],29.6 µM (active)
same,outcome,[18],inactive
same,AC50,[19],25 µM (active)
same,AC50,[20],90.1 µM (active)
CC(C)(C)c1ccccc1,AC50,[1],50 µM (active)
same,outcome,[2],inactive
same,outcome,[3],inactive
same,outcome,[5],inactive
same,outcome,[6],inactive
same,outcome,[7],inactive
same,outcome,[8],inactive
same,outcome,[9],inactive
same,outcome,[10],inactive
same,outcome,[11],inactive
same,outcome,[12],inactive
same,outcome,[13],inactive
same,outcome,[15],inactive
same,outcome,[16],inactive
same,outcome,[17],inactive
same,outcome,[18],inactive
same,outcome,[19],inactive
same,outcome,[20],inactive
O=C(Oc1ccccc1)c1cccc(C(=O)Oc2ccccc2)c1,AC50,[1],67.7 µM (active)
same,outcome,[2],inactive
same,outcome,[3],inactive
same,outcome,[4],inactive
same,outcome,[5],inactive
same,outcome,[6],inactive
same,outcome,[8],inactive
same,outcome,[9],inactive
same,outcome,[10],inactive
same,outcome,[11],inactive
same,outcome,[12],inactive
same,outcome,[13],inactive
same,outcome,[14],inactive
same,outcome,[15],inactive
same,outcome,[16],inactive
same,outcome,[17],inactive
same,outcome,[19],inactive
same,outcome,[20],inactive
Oc1ccccc1O,outcome,[1],inactive
same,outcome,[2],inactive
same,outcome,[3],inactive
same,outcome,[5],inactive
same,outcome,[6],inactive
same,outcome,[7],inactive
same,outcome,[8],inactive
same,outcome,[9],inactive
same,outcome,[10],inactive
same,outcome,[11],inactive
same,outcome,[12],inactive
same,outcome,[13],inactive
same,outcome,[14],inactive
same,outcome,[15],inactive
same,outcome,[16],inactive
same,outcome,[17],inactive
same,outcome,[18],inactive
same,outcome,[19],inactive
same,outcome,[20],inactive
